# Data from PubChem BioAssay (EPA / NIEHS).
# Active and inactive are the calls of the source. The calls were made as follows: active = hit-call score of the fitted dose curve at least 0.9, where 1 is the maximum; inactive = score below 0.9.
# What was measured:
# Details in all cases: mRNA level, 48 h; actives raise or lower the signal
# [1] = read-out: CYP2C8 (gene 1558); assay: LTEA_HepaRG_CYP2C8: Life Technologies and Expression Analysis (LTEA) Assay for CYP2C8 using HepaRG (AID 2283483)
# Procedure, shortened: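 Differentiated human HepaRG cells were exposed for 48 h in serum-free induction medium to eight half-log concentrations up to 100 uM in 0.5% DMSO, in duplicate. CYP2C8 mRNA was measured by TaqMan qRT-PCR, normalized to ACTB, GAPDH and POLR2A, and fitted bidirectionally against DMSO.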
# [2] = read-out: CYP2C9 (gene 1559); assay: LTEA_HepaRG_CYP2C9: Life Technologies and Expression Analysis (LTEA) Assay for CYP2C9 using HepaRG (AID 2283484)
# Procedure, shortened: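 Differentiated human HepaRG cells were exposed 48 h in serum-free induction medium to eight half-log concentrations up to 100 uM in 0.5% DMSO. CYP2C9 mRNA was measured by qRT-PCR, normalized to ACTB, GAPDH and POLR2A, and fitted bidirectionally against DMSO.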
# [3] = read-out: CYP2E1 (gene 1571); assay: LTEA_HepaRG_CYP2E1: Life Technologies and Expression Analysis (LTEA) Assay for CYP2E1 using HepaRG (AID 2283485)
# Procedure, shortened: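 Human liver line HepaRG, plated 48 h, then serum-free induction medium + chemical x 48 h; 8-pt CRC from 100 uM, half-log, 0.5% DMSO, n=2. Readout: CYP2E1 mRNA qRT-PCR vs ACTB/GAPDH/POLR2A; bidirectional fit vs DMSO.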
# [4] = read-out: CYP4A11 (gene 1579); assay: LTEA_HepaRG_CYP4A11: Life Technologies and Expression Analysis (LTEA) Assay for CYP4A11 using HepaRG (AID 2283486)
# Procedure, shortened: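 Differentiated HepaRG cells, serum-free induction medium, exposed 48 h in duplicate to 8-point half-log series from 100 uM in 0.5% DMSO. CYP4A11 mRNA measured by qRT-PCR, normalized to ACTB, GAPDH, POLR2A; bidirectional fit versus DMSO.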
# [5] = read-out: Cytochrome P450 3A4 (Homo sapiens) (UniProt P08684); assay: LTEA_HepaRG_CYP3A4: Life Technologies and Expression Analysis (LTEA) Assay for CYP3A4 using HepaRG (AID 2283487)
# Procedure, shortened: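 HepaRG, 48 h exposure, 8-pt CRC from 100 uM (half-log), 0.5% DMSO, duplicates; serum-free induction medium. Readout: CYP3A4 mRNA, qRT-PCR, ACTB/GAPDH/POLR2A normalization. Bidirectional fit vs DMSO.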
# [6] = read-out: DNA damage-inducible transcript 3 (DDIT3), DDIT3 (gene 1649); assay: LTEA_HepaRG_DDIT3: Life Technologies and Expression Analysis (LTEA) Assay for DNA damage-inducible transcript 3 (DDIT3) using HepaRG (AID 2283488)
# Procedure, shortened: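 HepaRG plated 48 h, switched to serum-free induction medium, dosed 48 h (100 uM top, half-log, 8 pts, 0.5% DMSO, n=2); RNA isolated; DDIT3 by qRT-PCR; bidirectional curve fit vs DMSO.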
# [7] = read-out: Pro-epidermal growth factor (Homo sapiens) (UniProt P01133); assay: LTEA_HepaRG_EGF: Life Technologies and Expression Analysis (LTEA) Assay for Epidermal growth factor (EGF) using HepaRG (AID 2283489)
# Procedure, shortened: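 Differentiated human HepaRG cells, plated 48 h then switched to serum-free induction medium, were exposed for 48 h to test chemicals (8-point half-log series, top 100 uM, 0.5% DMSO). EGF mRNA was quantified by qRT-PCR, normalized to ACTB, GAPDH, POLR2A.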
# [8] = read-out: Early growth response protein 1 (EGR1) transcription factor, EGR1 (gene 1958); assay: LTEA_HepaRG_EGR1: Life Technologies and Expression Analysis (LTEA) Assay for Early growth response protein 1 (EGR1) transcription factor using HepaRG (AID 2283490)
# Procedure, shortened: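 Differentiated human HepaRG cells in serum-free induction medium were exposed in duplicate for 48 h to eight concentrations (top 100 uM, half-log steps) in 0.5% DMSO. EGR1 mRNA was quantified by qRT-PCR, normalized to ACTB, GAPDH and POLR2A, and fitted bidirectionally versus DMSO.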
# [9] = read-out: Ezrin (EZR), EZR (gene 7430); assay: LTEA_HepaRG_EZR: Life Technologies and Expression Analysis (LTEA) Assay for Ezrin (EZR) using HepaRG (AID 2283491)
# Procedure, shortened: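 Read-out is EZR transcript level by qRT-PCR, normalized to three housekeeping genes and fitted bidirectionally against the DMSO control. Human HepaRG cells received test chemicals for 48 h at eight half-log concentrations up to 100 uM in 0.5% DMSO.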
# [10] = read-out: Cytochrome P450 3A7 (Homo sapiens) (UniProt P24462); assay: LTEA_HepaRG_CYP3A7: Life Technologies and Expression Analysis (LTEA) Assay for CYP3A7 using HepaRG (AID 2283492)
# Procedure, shortened: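 HepaRG cells plated 48 h, then dosed in serum-free induction medium for 48 h at 8 concentrations (top 100 uM, half-log steps, 0.5% DMSO). CYP3A7 mRNA by qRT-PCR, normalised to ACTB/GAPDH/POLR2A; bidirectional fit versus DMSO.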
# Chain of Cytochrome P450 3A7 (Homo sapiens) (P24462 whole entry, looked up): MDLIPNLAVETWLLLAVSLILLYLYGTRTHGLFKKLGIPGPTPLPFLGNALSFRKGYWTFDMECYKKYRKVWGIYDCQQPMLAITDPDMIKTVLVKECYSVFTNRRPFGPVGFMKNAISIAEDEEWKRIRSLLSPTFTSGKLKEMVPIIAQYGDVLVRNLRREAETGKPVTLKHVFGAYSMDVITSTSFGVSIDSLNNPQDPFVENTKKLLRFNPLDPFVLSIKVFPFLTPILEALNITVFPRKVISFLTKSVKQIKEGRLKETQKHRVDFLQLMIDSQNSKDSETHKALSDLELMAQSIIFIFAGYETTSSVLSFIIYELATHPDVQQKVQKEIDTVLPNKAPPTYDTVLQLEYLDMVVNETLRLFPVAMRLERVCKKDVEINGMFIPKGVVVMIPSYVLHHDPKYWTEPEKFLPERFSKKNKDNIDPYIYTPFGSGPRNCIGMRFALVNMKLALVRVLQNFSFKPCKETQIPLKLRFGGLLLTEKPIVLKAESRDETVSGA
# Chain of Cytochrome P450 3A4 (Homo sapiens) (P08684 whole entry, looked up): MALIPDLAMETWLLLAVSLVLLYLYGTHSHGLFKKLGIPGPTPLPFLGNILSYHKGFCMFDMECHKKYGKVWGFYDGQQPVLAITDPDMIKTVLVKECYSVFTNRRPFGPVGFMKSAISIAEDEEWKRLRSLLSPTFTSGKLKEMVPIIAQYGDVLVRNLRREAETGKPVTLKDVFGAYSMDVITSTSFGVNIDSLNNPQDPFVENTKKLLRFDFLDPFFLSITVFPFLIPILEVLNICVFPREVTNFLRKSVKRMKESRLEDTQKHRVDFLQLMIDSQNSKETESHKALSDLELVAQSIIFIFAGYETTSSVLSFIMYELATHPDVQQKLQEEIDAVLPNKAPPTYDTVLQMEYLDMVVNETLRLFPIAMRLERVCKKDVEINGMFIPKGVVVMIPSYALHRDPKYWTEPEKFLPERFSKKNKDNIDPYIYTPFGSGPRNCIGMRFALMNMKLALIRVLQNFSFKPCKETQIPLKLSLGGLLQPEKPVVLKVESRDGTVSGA
compound,measurement,setting,value
O=C1c2c(O)cccc2Cc2cccc(O)c21,outcome,[1],inactive
same,outcome,[2],inactive
same,outcome,[3],inactive
same,outcome,[4],inactive
same,outcome,[5],inactive
same,outcome,[6],inactive
same,outcome,[7],inactive
same,outcome,[8],inactive
same,outcome,[9],inactive
same,outcome,[10],inactive
NC1CCCCC1,outcome,[1],inactive
same,outcome,[2],inactive
same,outcome,[3],inactive
same,outcome,[4],inactive
same,outcome,[5],inactive
same,outcome,[6],inactive
same,outcome,[7],inactive
same,outcome,[8],inactive
same,outcome,[9],inactive
same,outcome,[10],inactive
CCCCCCCCCCCCCCOS(=O)(=O)O,AC50,[1],12.6 µM (active)
same,AC50,[2],64.4 µM (active)
same,AC50,[3],42.3 µM (active)
same,AC50,[4],4.9 µM (active)
same,outcome,[5],inactive
same,outcome,[6],inactive
same,outcome,[7],inactive
same,outcome,[8],inactive
same,outcome,[9],inactive
same,outcome,[10],inactive
CN(C)C(=O)NC1(c2ccccc2)CCN(CC[C@@]2(c3ccc(F)c(F)c3)CN(C(=O)c3ccccc3)CCO2)CC1,outcome,[1],inactive
same,outcome,[2],inactive
same,AC50,[3],29.6 µM (active)
same,AC50,[4],47 µM (active)
same,AC50,[5],2.69 µM (active)
same,AC50,[6],56.6 µM (active)
same,outcome,[7],inactive
same,outcome,[8],inactive
same,outcome,[9],inactive
same,AC50,[10],2.8 µM (active)
NC(=Nc1ccccc1)Nc1ccccc1,outcome,[1],inactive
same,outcome,[2],inactive
same,outcome,[3],inactive
same,outcome,[4],inactive
same,outcome,[5],inactive
same,AC50,[6],27.6 µM (active)
same,outcome,[7],inactive
same,outcome,[8],inactive
same,outcome,[9],inactive
same,outcome,[10],inactive
O=Cc1ccccc1C=O,outcome,[1],inactive
same,outcome,[2],inactive
same,outcome,[3],inactive
same,outcome,[4],inactive
same,outcome,[5],inactive
same,outcome,[6],inactive
same,outcome,[7],inactive
same,outcome,[8],inactive
same,outcome,[9],inactive
same,outcome,[10],inactive
CCCCCCCC(=O)OC,AC50,[1],12 µM (active)
same,outcome,[2],inactive
same,outcome,[3],inactive
same,outcome,[4],inactive
same,outcome,[5],inactive
same,outcome,[6],inactive
same,outcome,[7],inactive
same,outcome,[8],inactive
same,outcome,[9],inactive
same,outcome,[10],inactive
O=C(O)c1[nH]n(-c2ccc(S(=O)(=O)O)cc2)c(=O)c1N=Nc1ccc(S(=O)(=O)O)cc1,outcome,[1],inactive
same,outcome,[2],inactive
same,outcome,[3],inactive
same,outcome,[4],inactive
same,outcome,[5],inactive
same,outcome,[6],inactive
same,outcome,[7],inactive
same,outcome,[8],inactive
same,outcome,[9],inactive
same,outcome,[10],inactive
C#CC(O)C(CC)CCCC (centres undefined),outcome,[1],inactive
same,outcome,[2],inactive
same,outcome,[3],inactive
same,outcome,[4],inactive
same,outcome,[5],inactive
same,outcome,[6],inactive
same,outcome,[7],inactive
same,outcome,[8],inactive
same,outcome,[9],inactive
same,outcome,[10],inactive
Cc1cc(SC2=C(O)C[C@@](CCc3ccc(N)cc3)(C(C)C)OC2=O)c(C(C)(C)C)cc1CO,AC50,[1],3.03 µM (active)
same,outcome,[2],inactive
same,AC50,[3],7.16 µM (active)
same,AC50,[4],2.25 µM (active)
same,AC50,[5],0.344 µM (active)
same,outcome,[6],inactive
same,AC50,[7],6.35 µM (active)
same,outcome,[8],inactive
same,outcome,[9],inactive
same,AC50,[10],0.151 µM (active)
C/C=C/c1ccc(OC)cc1,outcome,[1],inactive
same,outcome,[2],inactive
same,outcome,[3],inactive
same,outcome,[4],inactive
same,outcome,[5],inactive
same,outcome,[6],inactive
same,outcome,[7],inactive
same,outcome,[8],inactive
same,outcome,[9],inactive
same,outcome,[10],inactive
O=C1O[C@H]([C@H](O)CO)C(O)=C1O,outcome,[1],inactive
same,outcome,[2],inactive
same,outcome,[3],inactive
same,outcome,[4],inactive
same,outcome,[5],inactive
same,outcome,[6],inactive
same,outcome,[7],inactive
same,outcome,[8],inactive
same,outcome,[9],inactive
same,outcome,[10],inactive
Nc1nc(=S)c2[nH]cnc2[nH]1,AC50,[1],32.2 µM (active)
same,AC50,[2],7.91 µM (active)
same,AC50,[3],5.72 µM (active)
same,AC50,[4],6.3 µM (active)
same,AC50,[5],27.6 µM (active)
same,AC50,[6],8.69 µM (active)
same,outcome,[7],inactive
same,AC50,[8],7.2 µM (active)
same,AC50,[9],0.586 µM (active)
CC(C)c1cccc(C(C)C)c1NC(=O)NS(=O)(=O)c1cc(C(C)(C)O)co1,outcome,[1],inactive
same,outcome,[2],inactive
same,AC50,[3],33.9 µM (active)
same,AC50,[4],29.5 µM (active)
same,AC50,[5],3.54 µM (active)
same,outcome,[6],inactive
same,outcome,[7],inactive
same,outcome,[8],inactive
same,outcome,[9],inactive
same,outcome,[10],inactive
O=C(N[C@@H](c1ccccc1)[C@@H]1CCCCN1)c1cccc(C(F)(F)F)c1Cl,outcome,[1],inactive
same,AC50,[2],36.1 µM (active)
same,AC50,[3],13.1 µM (active)
same,AC50,[4],24.2 µM (active)
same,AC50,[5],86.9 µM (active)
same,AC50,[6],50 µM (active)
same,outcome,[7],inactive
same,AC50,[8],83.3 µM (active)
same,outcome,[9],inactive
same,outcome,[10],inactive
CC(=O)O,outcome,[1],inactive
same,outcome,[2],inactive
same,outcome,[3],inactive
same,outcome,[4],inactive
same,outcome,[5],inactive
same,outcome,[6],inactive
same,outcome,[7],inactive
same,outcome,[8],inactive
same,outcome,[9],inactive
same,outcome,[10],inactive
O=C(O)CC(O)(CC(=O)O)C(=O)O,outcome,[1],inactive
same,outcome,[2],inactive
same,outcome,[3],inactive
same,outcome,[4],inactive
same,outcome,[5],inactive
same,outcome,[6],inactive
same,outcome,[7],inactive
same,outcome,[8],inactive
same,outcome,[9],inactive
same,outcome,[10],inactive
OCC(O)CO,outcome,[1],inactive
same,outcome,[2],inactive
same,outcome,[3],inactive
same,outcome,[4],inactive
same,outcome,[5],inactive
same,outcome,[6],inactive
same,outcome,[7],inactive
same,outcome,[8],inactive
same,outcome,[9],inactive
same,outcome,[10],inactive
CCCCc1nc2cccnc2n1Cc1ccc(-c2ccccc2-c2nnn[nH]2)cc1,outcome,[1],inactive
same,outcome,[2],inactive
same,AC50,[3],28.6 µM (active)
same,outcome,[4],inactive
same,AC50,[5],16 µM (active)
same,outcome,[6],inactive
same,outcome,[7],inactive
same,outcome,[8],inactive
same,outcome,[9],inactive
same,AC50,[10],13.7 µM (active)
